Results filed as inconclusive are left out. Activity calls are given as the source filed them. Rule for the calls: active = hit-call score of the fitted dose curve at least 0.9, where 1 is the maximum; inconclusive = response in the unintended direction; inactive = score below 0.9.

Chain of human Vitamin D Receptor (VDR), VDR (gene 7421) (P11473 whole entry, looked up, the tested form may be a part): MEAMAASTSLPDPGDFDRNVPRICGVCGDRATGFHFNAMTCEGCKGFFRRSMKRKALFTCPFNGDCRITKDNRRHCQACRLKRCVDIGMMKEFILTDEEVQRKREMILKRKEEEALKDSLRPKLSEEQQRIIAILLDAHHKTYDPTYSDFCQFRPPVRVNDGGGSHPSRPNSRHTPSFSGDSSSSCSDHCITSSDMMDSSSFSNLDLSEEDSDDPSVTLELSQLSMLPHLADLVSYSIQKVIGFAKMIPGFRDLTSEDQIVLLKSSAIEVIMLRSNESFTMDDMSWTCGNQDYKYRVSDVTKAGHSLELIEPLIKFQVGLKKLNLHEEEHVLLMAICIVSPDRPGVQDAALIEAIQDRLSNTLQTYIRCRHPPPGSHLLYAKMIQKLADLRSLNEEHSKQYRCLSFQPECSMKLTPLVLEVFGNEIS

In the assay the target is human Vitamin D Receptor (VDR), VDR (gene 7421) (UniProt P11473). As to the kind of experiment: ATG_VDR_TRANS: Attagene TRANS-FACTORIAL HepG2 Assay for human Vitamin D Receptor (VDR) (AID 2283022). The procedure, abridged:
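RT-PCR/capillary electrophoresis read-out of reporter mRNA induction in transiently transfected HepG2; 24 h dosing; chimeric NR-Gal4 (TRANS format); gain-of-signal fit against DMSO baseline.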
With `CCOC(C)=O`, the compound was classed as inactive.

Turning to `CCOC=C(C(=O)OCC)C(=O)OCC`, the call was inactive.

On to `CCN(CC)CC`, for which the call was inactive.

For the compound `CC1CCC(C(=O)O)CC1` (stereo not drawn), the compound was called inactive.

For the compound `O=C(O)CN(CCCN(CC(=O)O)CC(=O)O)CC(=O)O`, the compound was called inactive.

As for `Cc1ccc2ccc3ccc(C)cc3c2c1`, the call was inactive.

On to `CCCC=O`, for which the compound was called inactive.

Consider `COC(O)c1ccccc1` (stereo not drawn), for which the result was inactive.

`CC1CNCC(C)O1` (stereo not drawn): the call was inactive.

Take `COc1cc([N+](=O)[O-])ccc1N`: the compound was called inactive.

With `O=CC(F)(F)C(F)(F)C(F)(F)C(F)F`, the outcome was inactive.

For `C=Cc1ccc(O)c(OC)c1`, the result was inactive.

With `Cc1ccc(S(=O)(=O)O)cc1`, the outcome was inactive.

Regarding `CCCCCCCCCCCCOC(=O)c1cc(O)c(O)c(O)c1`, the outcome was inactive.

For the compound `FC(F)(F)C(F)(F)C(F)(F)C(F)(F)I`, the result was inactive.

For `O=C(Nc1ccc(Cl)c(Cl)c1)c1cc(Cl)cc(Cl)c1O`, the result was inactive.

Consider `O=C(c1cc(O)c(O)c(O)c1)c1ccc(O)c(O)c1O`, for which the call was inactive.

On to `COC(=O)C(F)(F)C(F)(F)C(F)(F)C(F)(F)C(F)(F)F`, for which the call was inactive.

On to `CCO[Si](CCC1CCC2OC2C1)(OCC)OCC` (stereo not drawn), for which the compound was classed as inactive.

`OCC1CCC(CO)CC1` (stereo not drawn): the call was inactive.

Consider `COC(=O)C(F)(F)C(F)(F)C(F)(F)F`, for which the call was inactive.

Regarding `CC=O`, the result was inactive.

Take `O=C(C=C(O)C(F)(F)F)C(F)(F)F`: the call was inactive.

As for `O=C(OC(=O)C(F)(F)C(F)(F)F)C(F)(F)C(F)(F)F`, the compound was called inactive.

Turning to `FC(F)(F)C1(F)C(F)(F)C(F)(F)C(F)(F)C(F)(C(F)(F)F)C1(F)F` (stereo not drawn), the compound was classed as inactive.

On to `CNNCc1ccc(C(=O)NC(C)C)cc1`, for which the outcome was inactive.

Turning to `COc1ccc(C#N)cc1`, the result was inactive.

Turning to `Oc1c(Cl)ccc(Cl)c1Cl`, the outcome was inactive.

As for `Cc1cc(Cc2cc(C)cc(C(C)(C)C)c2O)c(O)c(C(C)(C)C)c1`, the result was inactive.

As to `COC(=O)CC(C(C)=O)C(=O)OC` (stereo not drawn), the call was inactive.

In the case of `CC(=O)Nc1ccc(S(N)(=O)=O)cc1`, the call was inactive.

Consider `CCCCCCCCCCCCCCCC(=O)OC`, for which the compound was called inactive.

Regarding `CCCCCC(C)OC(=O)COc1ccc(Cl)c2cccnc12` (stereo not drawn), the result was inactive.

For `NC(C(F)(F)F)C(F)(F)F`, the outcome was inactive.

With `c1cnc2c(c1)ccc1cccnc12`, the result was inactive.

`CCOC=O`: the compound was classed as inactive.

On to `CCCCCCCCCC=CCC1CC(=O)OC1=O` (stereo not drawn), for which the compound was classed as inactive.

As for `C=CC(=O)OCCN(CC)CC`, the compound was classed as inactive.

The record behind these values is PubChem BioAssay (EPA / NIEHS).
